The source made the active and inactive calls.
Experiments:
[1] = binders of probe aFSTL3 on microarray, primary screen, stem cell growth factor project, biochemical, small-molecule microarray, fluorescence 635/667 (AID 1064); settings: higher = more signal;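 further: measures binding of the biotinylated anti-FSTL3 antibody to printed compounds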
[2] = binders from COS7 lysate, DM2A8 probe, primary screen, torsin A project, cell lysate, small-molecule microarray, fluorescence 635/667 (AID 1065); settings: higher = more signal, COS7 lysate expressing mutant human TOR1A
[3] = binders of probe aFGF2 on microarray, primary screen, stem cell growth factor project, biochemical, small-molecule microarray, fluorescence 635/667 (AID 1067); settings: higher = more signal;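 further: measures binding of biotinylated aFGF2 protein to printed compounds on slides; z-score merges feature fluorescence and signal-to-noise across triplicate slides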
[4] = binders of probe aFGF10 on microarray, primary screen, stem cell growth factor project, biochemical, small-molecule microarray, fluorescence 635/667 (AID 1071); settings: higher = more signal;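 further: score merges 667 nm spot intensity and signal to noise from triplicate slides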
[5] = target: Neurogenic locus notch homolog protein 2 (Homo sapiens) (UniProt Q04721); experiment: Notch2 binders on small-molecule microarrays, primary screen, biochemical, small-molecule microarray, 635 nm fluorescence, stem cell growth factors (AID 1073); settings: Notch2 binding, higher = more signal
Sequence of Neurogenic locus notch homolog protein 2 (Homo sapiens) (Q04721 whole entry, looked up, canonical isoform): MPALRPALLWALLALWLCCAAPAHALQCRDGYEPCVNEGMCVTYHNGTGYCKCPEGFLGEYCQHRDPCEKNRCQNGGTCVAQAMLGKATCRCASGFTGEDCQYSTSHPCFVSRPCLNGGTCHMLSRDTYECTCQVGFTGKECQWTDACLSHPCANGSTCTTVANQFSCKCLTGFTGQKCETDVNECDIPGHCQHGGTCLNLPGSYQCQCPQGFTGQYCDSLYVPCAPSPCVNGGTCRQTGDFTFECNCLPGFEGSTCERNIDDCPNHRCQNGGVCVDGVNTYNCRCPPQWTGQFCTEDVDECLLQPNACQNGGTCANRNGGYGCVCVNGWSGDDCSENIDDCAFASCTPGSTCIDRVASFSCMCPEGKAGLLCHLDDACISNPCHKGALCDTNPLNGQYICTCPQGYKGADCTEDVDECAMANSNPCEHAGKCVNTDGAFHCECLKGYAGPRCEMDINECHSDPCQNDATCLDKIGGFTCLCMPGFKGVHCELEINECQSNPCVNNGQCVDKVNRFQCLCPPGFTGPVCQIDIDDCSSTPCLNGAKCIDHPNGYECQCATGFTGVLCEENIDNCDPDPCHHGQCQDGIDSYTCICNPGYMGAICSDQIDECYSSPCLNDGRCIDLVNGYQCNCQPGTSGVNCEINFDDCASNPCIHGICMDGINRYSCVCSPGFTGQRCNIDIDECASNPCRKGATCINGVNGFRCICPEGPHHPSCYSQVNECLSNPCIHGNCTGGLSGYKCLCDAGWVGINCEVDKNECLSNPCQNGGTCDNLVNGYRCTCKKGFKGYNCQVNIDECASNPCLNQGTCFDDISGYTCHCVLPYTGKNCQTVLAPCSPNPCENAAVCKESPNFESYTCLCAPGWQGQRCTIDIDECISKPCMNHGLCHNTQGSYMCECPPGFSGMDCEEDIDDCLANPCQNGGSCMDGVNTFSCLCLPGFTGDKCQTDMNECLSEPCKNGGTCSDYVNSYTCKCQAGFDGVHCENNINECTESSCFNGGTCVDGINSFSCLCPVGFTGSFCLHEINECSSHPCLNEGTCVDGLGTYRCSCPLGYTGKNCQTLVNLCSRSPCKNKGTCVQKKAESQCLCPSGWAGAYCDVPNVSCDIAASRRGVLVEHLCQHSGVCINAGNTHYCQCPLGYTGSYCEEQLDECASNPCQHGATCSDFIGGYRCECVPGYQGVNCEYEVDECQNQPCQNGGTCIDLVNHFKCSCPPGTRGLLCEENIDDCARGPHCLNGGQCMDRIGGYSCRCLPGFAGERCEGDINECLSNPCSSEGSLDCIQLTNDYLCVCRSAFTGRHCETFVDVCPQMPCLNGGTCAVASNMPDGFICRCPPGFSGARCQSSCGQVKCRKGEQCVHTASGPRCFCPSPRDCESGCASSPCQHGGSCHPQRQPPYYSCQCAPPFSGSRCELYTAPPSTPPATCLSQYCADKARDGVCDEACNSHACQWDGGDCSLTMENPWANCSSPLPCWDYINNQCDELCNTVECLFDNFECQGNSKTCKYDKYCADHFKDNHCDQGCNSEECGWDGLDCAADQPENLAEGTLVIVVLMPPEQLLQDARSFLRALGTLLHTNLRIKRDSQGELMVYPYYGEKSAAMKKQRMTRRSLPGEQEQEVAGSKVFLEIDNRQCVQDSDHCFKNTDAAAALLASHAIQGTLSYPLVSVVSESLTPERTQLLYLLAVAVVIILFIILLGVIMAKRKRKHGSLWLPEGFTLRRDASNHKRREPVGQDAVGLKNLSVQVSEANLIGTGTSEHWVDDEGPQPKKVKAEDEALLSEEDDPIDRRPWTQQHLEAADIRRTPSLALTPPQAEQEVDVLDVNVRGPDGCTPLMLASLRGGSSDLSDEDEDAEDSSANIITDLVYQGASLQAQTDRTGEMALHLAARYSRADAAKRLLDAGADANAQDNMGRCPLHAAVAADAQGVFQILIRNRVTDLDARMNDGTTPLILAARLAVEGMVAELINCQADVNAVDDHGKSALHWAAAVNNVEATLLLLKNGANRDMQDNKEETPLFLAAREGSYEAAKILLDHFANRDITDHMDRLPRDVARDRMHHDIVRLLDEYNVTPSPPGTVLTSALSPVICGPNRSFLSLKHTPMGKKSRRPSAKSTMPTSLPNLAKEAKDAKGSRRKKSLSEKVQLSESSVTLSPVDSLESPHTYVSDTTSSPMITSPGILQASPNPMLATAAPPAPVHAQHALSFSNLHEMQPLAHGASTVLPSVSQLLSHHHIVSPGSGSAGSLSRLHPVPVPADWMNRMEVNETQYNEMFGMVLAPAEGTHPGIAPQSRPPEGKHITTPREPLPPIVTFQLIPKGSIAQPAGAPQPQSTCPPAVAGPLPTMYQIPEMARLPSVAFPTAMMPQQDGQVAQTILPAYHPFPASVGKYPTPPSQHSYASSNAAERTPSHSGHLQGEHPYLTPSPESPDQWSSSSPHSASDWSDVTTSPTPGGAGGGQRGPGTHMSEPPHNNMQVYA

[6] = target: Pro-neuregulin-1, membrane-bound isoform (Homo sapiens) (UniProt Q02297); experiment: NRG1 binders on small-molecule microarrays, primary screen, psychiatric disease protein project, biochemical, small-molecule microarray, fluorescence 635/667 (AID 1075); settings: NRG1 binding, 635 nm fluorescence, higher = more signal;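 further: score combines 667 nm spot fluorescence with signal to noise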
Sequence of Pro-neuregulin-1, membrane-bound isoform (Homo sapiens) (Q02297 whole entry, looked up, the tested form may be a part, canonical isoform): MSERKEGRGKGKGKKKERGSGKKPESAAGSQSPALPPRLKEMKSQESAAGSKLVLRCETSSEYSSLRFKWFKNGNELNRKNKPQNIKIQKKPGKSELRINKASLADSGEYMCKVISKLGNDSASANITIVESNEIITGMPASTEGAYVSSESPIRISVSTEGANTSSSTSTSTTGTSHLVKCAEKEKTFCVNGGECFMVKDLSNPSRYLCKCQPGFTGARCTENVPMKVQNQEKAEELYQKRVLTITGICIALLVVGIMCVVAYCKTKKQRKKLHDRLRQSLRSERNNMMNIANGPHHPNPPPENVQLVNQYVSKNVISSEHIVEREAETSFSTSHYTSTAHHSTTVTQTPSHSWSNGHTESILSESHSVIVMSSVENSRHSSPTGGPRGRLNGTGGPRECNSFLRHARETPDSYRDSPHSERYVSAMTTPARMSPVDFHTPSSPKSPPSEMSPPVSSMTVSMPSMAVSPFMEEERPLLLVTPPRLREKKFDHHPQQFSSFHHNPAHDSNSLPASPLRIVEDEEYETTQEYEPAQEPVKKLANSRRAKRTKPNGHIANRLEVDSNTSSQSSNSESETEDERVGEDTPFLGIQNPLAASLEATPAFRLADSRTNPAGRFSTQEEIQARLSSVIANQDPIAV

[7] = tested on: Neuregulin-1 EGF-like domain; experiment: binders of neuregulin-1 EGF-like domain, primary screen, biochemical, small-molecule microarray, 635 nm fluorescence (AID 1081); settings: small-molecule microarray binding, higher = more signal;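 further: binding of the protein to compounds printed on small-molecule microarray slides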
[8] = FRG1 promoter luciferase signal modulators, primary screen, FRG1 inhibition for FSHD, cell-based, C2C12 myotubes, firefly/Renilla luciferase, luminescence (AID 1084); settings: higher = more signal, called active from +8 up or from −8 down
[9] = binders of probe aFST on microarray, primary screen, stem cell growth factor project, biochemical, small-molecule microarray, fluorescence 635/667 (AID 1086); settings: higher = more signal;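 further: score merges 667 nm fluorescence with signal-to-noise of each printed compound spot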
[10] = binders of probe aHhip on microarray, primary screen, stem cell growth factor project, biochemical, small-molecule microarray, fluorescence 635/667 (AID 1087); settings: higher = more signal;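 further: score merges spot fluorescence at 667nm with spot signal to noise ratio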
[11] = tested on: PRMT1 (protein arginine N-methyltransferase 1); experiment: PRMT1 binders on small-molecule microarrays, primary screen, biochemical, small-molecule microarray, 635 nm fluorescence (AID 1088); settings: small-molecule microarray binding, higher = more signal;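 further: binding of Prmt1 protein to compounds spotted on small-molecule microarray slides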
[12] = yeast growth modulation, basal conditions, primary screen, YJM789 clinical isolate, OD600, 24 h (AID 1089);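 further: growth of clinical yeast isolate S. cerevisiae YJM 789 seeded 1000 cells per well; test concentration not given here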; settings: S. cerevisiae YJM789 growth, higher = more signal, called active from +8 up or from −8 down
[13] = fission yeast growth modulation, primary screen, strain 972, OD600, 24 h, no modulator (AID 1090);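 further: basal condition with compound alone and no growth modifier present; test concentration not given here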; settings: S. pombe 972 growth, higher = more signal, called active from +8 up or from −8 down
[14] = S. cerevisiae growth modulation with rapamycin, primary screen, strain BY4716, OD600, 96 h (AID 1091); settings: higher = more signal, called active from +8 up or from −8 down; further: test concentration not given here
[15] = target: Torsin-1A-interacting protein 2 (Homo sapiens) (UniProt Q8NFQ8); experiment: LULL1 binders on small-molecule microarray, primary screen, cell lysate, human LULL1 lysate, 635/667 nm fluorescence (AID 1092); settings: hLULL1 lysate binding, 635 nm fluorescence, higher = more signal;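 further: probe is lysate of COS7 cells overexpressing human LULL1; score merges per-feature 667 nm fluorescence with signal-to-noise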
Sequence of Torsin-1A-interacting protein 2 (Homo sapiens) (Q8NFQ8 whole entry, looked up): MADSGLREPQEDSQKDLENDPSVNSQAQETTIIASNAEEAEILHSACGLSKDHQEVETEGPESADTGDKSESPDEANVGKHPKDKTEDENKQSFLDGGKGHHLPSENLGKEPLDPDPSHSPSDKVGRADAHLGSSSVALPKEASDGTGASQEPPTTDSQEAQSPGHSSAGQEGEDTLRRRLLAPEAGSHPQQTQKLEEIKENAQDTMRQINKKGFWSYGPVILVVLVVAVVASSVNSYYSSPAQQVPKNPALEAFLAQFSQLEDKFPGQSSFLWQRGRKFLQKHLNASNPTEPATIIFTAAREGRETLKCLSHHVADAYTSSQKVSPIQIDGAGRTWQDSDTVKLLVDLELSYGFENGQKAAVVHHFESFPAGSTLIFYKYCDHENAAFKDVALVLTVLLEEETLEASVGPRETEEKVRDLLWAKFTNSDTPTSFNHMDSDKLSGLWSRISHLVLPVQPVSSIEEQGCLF

[16] = E. coli growth modulation, two-sided OD650, primary screen, E. coli filamentation project, strain DRC41, 24 h (AID 1093); settings: OD650, 24 h, higher = more signal, called active from +8 up or from −8 down;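 further: MC1000 strain lacking acrAB efflux and sulA so SOS filamentation is blocked; test concentration not given here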
[17] = small-molecule microarray binders of probe aLefty2, primary screen, biochemical, biotinylated probe, 635/667 nm fluorescence (AID 1094); settings: higher = more signal;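 further: score merges spot fluorescence near 667 nm with spot signal-to-noise ratio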
[18] = tested on: Noggin (protein binding on small-molecule microarray); experiment: Noggin binders on small-molecule microarray, primary screen, biochemical, 635/667 nm fluorescence (AID 1095); settings: 635 nm fluorescence, higher = more signal;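 further: score merges 667 nm feature fluorescence with signal to noise over triplicate slides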
[19] = target: Neurogenic locus notch homolog protein 3 (Homo sapiens) (UniProt Q9UM47); experiment: NOTCH3 binders on small-molecule microarray, primary screen, biochemical, 635/667 nm fluorescence (AID 1096); settings: NOTCH3 binding, 635 nm fluorescence, higher = more signal
[20] = small-molecule microarray binders of probe aEGFR, primary screen, biochemical, biotinylated probe, 635/667 nm fluorescence (AID 1097); settings: higher = more signal;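 further: probe is a biotinylated anti-EGFR antibody binding compounds printed on slides; score combines fluorescence near 667 nm and signal to noise of each spot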

| SMILES | composite z-score [1] | composite z-score [2] | composite z-score [3] | composite z-score [4] | composite z-score [5] | composite z-score [6] | composite z-score [7] | z-score [8] | composite z-score [9] | composite z-score [10] | composite z-score [11] | z-score [12] | z-score [13] | z-score [14] | composite z-score [15] | z-score [16] | composite z-score [17] | composite z-score [18] | composite z-score [19] | composite z-score [20] |
| --- | --- | --- | --- | --- | --- | --- | --- | --- | --- | --- | --- | --- | --- | --- | --- | --- | --- | --- | --- | --- |
| O=C(N1CCOCC1)[C@@]1(CCS(=O)(=O)c2ccccc2)N=C(c2ccc(OCCCO)cc2)O[C@H]1c1ccccc1 | 0.448 | 1.06 | 0.0671 | 0.515 | 1.45 | 2.31 | 1.37 | 0.419 (inactive) | 1.37 | -0.191 | 1.44 | 0.487 (inactive) | 0.395 (inactive) | -0.0156 (inactive) | 3.56 | 0.746 (inactive) | 0.352 | 0.136 | 1.15 | 0.156 |
| CCCCNC(=O)c1ccc(C#C[Si](C(C)C)(C(C)C)C(C)C)c(OC(C)=O)c1 | -0.294 | -0.189 | -0.108 | 0.493 | 1.57 | 0.812 | 1.09 | -0.198 (inactive) | 0.207 | 0.0722 | 0.613 | -0.272 (inactive) | -1.61 (inactive) | 0.645 (inactive) | 0.765 | -0.423 (inactive) | -0.0916 | 0.926 | 1.05 | -0.0208 |
| CCOC(=O)C[C@H]1[C@H](OC(=O)c2ccccc2-c2ccccc2)[C@@H](NC(=O)c2ccc3ccccc3n2)c2cc(OCCCO)ccc2N1C(=O)c1ccccc1 | -0.384 | 0.491 | -0.0752 | 0.331 | 0.417 | 0.288 | 0.666 | -0.764 (inactive) | 0.377 | 0.0401 | 1.01 | 1.2 (inactive) | 0.364 (inactive) | 1.61 (inactive) | 1.46 | -0.943 (inactive) | -0.149 | 0.54 | 0.797 | -0.0084 |
| CN1C(=O)C2C=CC(C(O)c3ccc(I)cc3)N(Nc3ccccc3)C2C1=O (stereo not given) | 0.131 | 0.238 | 0.0253 | 0.846 | 1.26 | 1.56 | 1.24 | 0.266 (inactive) | 0.942 | 0.142 | 1.27 | -0.228 (inactive) | -0.504 (inactive) | 0.768 (inactive) | 2.99 | -1.78 (inactive) | 0.107 | -0.111 | 1.09 | 0.0778 |
| O=C(O)[C@H]1C[C@H]2C(=O)N[C@@H](Cc3ccccc3)C(=O)N2[C@H]1c1cccc(OCCO)c1 | 0.07 | 0.96 | -0.0246 | 0.495 | -0.116 | 0.154 | 1.44 | 5.68 (inactive) | 0.309 | 0.188 | 1.46 | 0.893 (inactive) | -1.11 (inactive) | -0.629 (inactive) | 2.14 | 0.446 (inactive) | 0.127 | 1.74 | 0.814 | 0.206 |

— PubChem BioAssay
